Values joined by “and” are separate entries in the source; they are usually repeats but may differ in a detail not shown here. Equal values may be shown once. Inconclusive results are not listed. Active and inactive are the calls of the source. The call rests on the fitted dose curve; in most records, active means well fitted inhibition curve with a large enough effect; inconclusive means small, poorly fitted or top-dose-only effect; inactive means flat fitted curve, though single readings scatter.
Tests used:
KB-3-1 = assay: Cytotoxic Profiling of Annotated Libraries Using Quantitative High-Throughput Screening (AID 1296008); details: Five cell lines viability, CellTiter-Glo ATP luminescence, 48-72 h; max response: active compounds read low; further: on the % scale 0 is the no-effect control and ±100 the full control effect
Summary of the method: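 Cytotoxicity was measured as CellTiter-Glo ATP luminescence, read after 10 min at room temperature. Compound treatment of the cells lasted 48 or 72 hr at 37 degrees Celsius in a qHTS format.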

PAD = assay: qHTS profiling for inhibitors of Plasmodium falciparum proliferation (AID 504749);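 further: 0% = DMSO vehicle and full inhibition = artemisinin control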; details: P. falciparum in erythrocytes, SYBR Green DNA, 72 h; series mostly up to 28.7 µM
Summary of the method: (§1)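 In a 72 h erythrocytic culture (37 C, humidified, 5% CO2) at 2.5% hematocrit and 0.3% starting parasitemia, compounds were tested; SYBR Green I in detergent lysis buffer stained parasite DNA overnight.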

PC15 = assay: as above; details: P. falciparum in erythrocytes, SYBR Green DNA, 72 h; series mostly up to 28.7 µM
Summary of the method: as §1

PC26 = assay: as above; details: P. falciparum in erythrocytes, SYBR Green DNA, 72 h; series mostly up to 28.7 µM
Summary of the method: as §1

PC49 = assay: as above; details: P. falciparum in erythrocytes, SYBR Green DNA, 72 h; series mostly up to 28.7 µM
Summary of the method: as §1

SC27B = assay: as above; details: P. falciparum in erythrocytes, SYBR Green DNA, 72 h; series mostly up to 28.7 µM
Summary of the method: as §1

TAB109 = assay: as above; details: P. falciparum in erythrocytes, SYBR Green DNA, 72 h; series mostly up to 28.7 µM
Summary of the method: as §1

TAB113 = assay: as above; details: P. falciparum in erythrocytes, SYBR Green DNA, 72 h; series mostly up to 28.7 µM
Summary of the method: as §1

TAB165 = assay: as above; details: P. falciparum in erythrocytes, SYBR Green DNA, 72 h; series mostly up to 28.7 µM
Summary of the method: as §1
Further: nearly all actives have a fitted effect of over 60% in size.

CC(C)(C)NCC(O)CSc1nc(-c2ccc(C(N)=O)s2)cs1 (centres undefined)
inactive: max response (KB-3-1) 15.3%

O=C[C@H](O)[C@@H](O)[C@@H](O)[C@H](O)CO
inactive: max response (KB-3-1) -13.6%

CC1(C)[C@H]2CC[C@]1(C)[C@H](O)C2
inactive: max response (KB-3-1) -0.648%

CC[C@@]1([C@@H]2O[C@@H]([C@H]3O[C@@](O)(CO)[C@H](C)C[C@@H]3C)C[C@@H]2C)CC[C@H]([C@]2(C)CC[C@]3(C[C@H](O)[C@@H](C)[C@@H]([C@@H](C)[C@@H](OC)[C@H](C)C(=O)O)O3)O2)O1 (stereo in doubt)
inactive: max response (KB-3-1) -18.2%

CO[C@@]1(NC(=O)C2SC(=C(C(N)=O)C(=O)O)S2)C(=O)N2C(C(=O)O)=C(CSc3nnnn3C)CS[C@@H]21 (some centres undefined)
inactive: max response (KB-3-1) 1.97%

O=C(O)[C@@H]1C[C@H](CP(=O)(O)O)CCN1
inactive: max response (KB-3-1) 23.4%

CC(C)(C)C(=O)OCC(=O)[C@H]1CC[C@H]2[C@@H]3CCC4=CC(=O)CC[C@]4(C)[C@H]3CC[C@]12C
inactive: max response (KB-3-1) -9.73%

CCc1cn([C@H]2C[C@H](O)[C@@H](CO)O2)c(=O)[nH]c1=O
inactive: max response (KB-3-1) 5.47%

CC(=O)N[C@@H](C=O)[C@@H](O)[C@H](O)[C@H](O)CO
inactive: max response (KB-3-1) 2.45%

CCCCCc1ccc(C)cc1O
inactive: Potency (PAD) | Potency (PC15) | Potency (PC26) | Potency (PC49) | Potency (SC27B) | Potency (TAB109) | Potency (TAB113) | max response (KB-3-1) -0.225%

C=O
inactive: max response (KB-3-1) 3.28%

CC1CS(=O)(=O)CCN1/N=C/c1ccc([N+](=O)[O-])o1 (centres undefined)
inactive: max response (KB-3-1) 1.84%

Cc1cccc(C)c1NC(=O)C1CCCCN1C (centres undefined)
inactive: Potency (PAD) | Potency (PC15) | Potency (PC26) | Potency (PC49) | Potency (SC27B) | Potency (TAB109) | Potency (TAB113) | Potency (TAB165) | max response (KB-3-1) -1.09%

O=C(O)CC/C=C\CC[C@@H]1[C@@H](N2CCCCC2)[C@@H](O)C[C@@H]1OCc1ccc(-c2ccccc2)cc1
inactive: Potency (PAD) | Potency (PC15) | Potency (PC26) | Potency (PC49) | Potency (SC27B) | Potency (TAB109) | Potency (TAB113) | Potency (TAB165) | max response (KB-3-1) -15.9%

O=C(OCc1ccccc1)c1cccnc1
inactive: Potency (PAD) | Potency (PC15) | Potency (PC26) | Potency (PC49) | Potency (SC27B) | Potency (TAB109) | Potency (TAB113) | Potency (TAB165) | max response (KB-3-1) -9.74%

C=CC(C)(O)CC/C=C(\C)CCC=C(C)C (centres undefined)
inactive: Potency (PAD) | Potency (PC15) | Potency (PC26) | Potency (PC49) | Potency (SC27B) | Potency (TAB109) | Potency (TAB113) | Potency (TAB165) | max response (KB-3-1) 0.0537%

O=P(O)(O)OP(=O)(O)OP(=O)(O)O
inactive: Potency (PAD) | Potency (PC15) | Potency (PC26) | Potency (PC49) | Potency (SC27B) | Potency (TAB109) | Potency (TAB113) | Potency (TAB165) | max response (KB-3-1) -3.72%

O=C(O)c1ccc(NC(=O)[C@H](Cc2ccc(O)cc2)NC(=O)c2ccccc2)cc1
inactive: Potency (PAD) | Potency (PC15) | Potency (PC26) | Potency (PC49) | Potency (SC27B) | Potency (TAB109) | Potency (TAB113) | Potency (TAB165) | max response (KB-3-1) 7.82%

CC/C=C\C/C=C\C/C=C\C/C=C\C/C=C\CCCC(=O)O
inactive: Potency (PAD) | Potency (PC15) | Potency (PC26) | Potency (PC49) | Potency (SC27B) | Potency (TAB109) | Potency (TAB113) | Potency (TAB165) | max response (KB-3-1) -1.96%

C[C@]12CCC(=O)C[C@@H]1CC[C@@H]1[C@@H]2CC[C@]2(C)C=CC[C@@H]12
inactive: Potency (PAD) | Potency (PC15) | Potency (PC26) | Potency (PC49) | Potency (SC27B) | Potency (TAB109) | Potency (TAB113) | Potency (TAB165) | max response (KB-3-1) -14.2%

Cc1cc(C)c(NC(=O)C[C@H](CC(=O)O)c2cccc3ccccc23)c(C(=O)N2CCC3(CCCC3)CC2)c1
inactive: Potency (PAD) | Potency (PC15) | Potency (PC26) | Potency (PC49) | Potency (SC27B) | Potency (TAB109) | Potency (TAB113) | Potency (TAB165) | max response (KB-3-1) -2.39%

CCN(CC)C(=S)S
inactive: Potency (PAD) | Potency (PC15) | Potency (PC26) | Potency (PC49) | Potency (SC27B) | Potency (TAB109) | Potency (TAB113) | Potency (TAB165) | max response (KB-3-1) 3.72%

CCCCCCCCCC(=O)NO
inactive: Potency (PAD) | Potency (PC15) | Potency (PC26) | Potency (PC49) | Potency (SC27B) | Potency (TAB109) | Potency (TAB113) | Potency (TAB165) | max response (KB-3-1) -3.47% and -15%

NC(N)=NCC1COc2ccccc2O1 (centres undefined)
inactive: Potency (PAD) | Potency (PC15) | Potency (PC26) | Potency (PC49) | Potency (SC27B) | Potency (TAB109) | Potency (TAB113) | Potency (TAB165) | max response (KB-3-1) -6.36%

CC1CCCCN1CCCOC(=O)c1ccccc1 (centres undefined)
inactive: Potency (PAD) | Potency (PC15) | Potency (PC26) | Potency (PC49) | Potency (SC27B) | Potency (TAB109) | Potency (TAB113) | Potency (TAB165) | max response (KB-3-1) 7.8%

OC/C=C/c1ccccc1
inactive: Potency (PAD) | Potency (PC15) | Potency (PC26) | Potency (PC49) | Potency (SC27B) | Potency (TAB109) | Potency (TAB113) | Potency (TAB165) | max response (KB-3-1) -5.63%

S=C=Nc1ccc(N=C=S)cc1
inactive: Potency (PAD) | Potency (PC15) | Potency (PC26) | Potency (PC49) | Potency (SC27B) | Potency (TAB109) | Potency (TAB113) | Potency (TAB165) | max response (KB-3-1) -15.9%

COC(=O)c1ccccc1O
inactive: Potency (PAD) | Potency (PC15) | Potency (PC26) | Potency (PC49) | Potency (SC27B) | Potency (TAB109) | Potency (TAB113) | Potency (TAB165) | max response (KB-3-1) -4.17%

CS(=O)(=O)OCC(O)C(O)COS(C)(=O)=O (centres undefined)
inactive: Potency (PAD) | Potency (PC15) | Potency (PC26) | Potency (PC49) | Potency (SC27B) | Potency (TAB109) | Potency (TAB113) | Potency (TAB165) | max response (KB-3-1) -18.1%

Cc1ncc(COP(=O)(O)O)c(CN)c1O
inactive: Potency (PAD) | Potency (PC15) | Potency (PC26) | Potency (PC49) | Potency (SC27B) | Potency (TAB109) | Potency (TAB113) | Potency (TAB165) | max response (KB-3-1) -6.16%

CC/C=C\C/C=C\C/C=C\C/C=C\C/C=C\C/C=C\CCC(=O)O
inactive: Potency (PAD) | Potency (PC15) | Potency (PC26) | Potency (PC49) | Potency (SC27B) | Potency (TAB109) | Potency (TAB113) | Potency (TAB165) | max response (KB-3-1) 0.95%

COc1ccccc1N1CCN(CCCC(=O)c2ccc(F)cc2)CC1
inactive: Potency (PAD) | Potency (PC15) | Potency (PC26) | Potency (PC49) | Potency (SC27B) | Potency (TAB109) | Potency (TAB113) | Potency (TAB165) | max response (KB-3-1) -4.67%

c1ccc2c(c1)OCC(CN1CCCCC1)O2 (centres undefined)
inactive: Potency (PAD) | Potency (PC15) | Potency (PC26) | Potency (PC49) | Potency (SC27B) | Potency (TAB109) | Potency (TAB113) | Potency (TAB165) | max response (KB-3-1) -16%

CCCCC[C@H](O)/C=C/[C@H]1[C@H](O)CC(=O)[C@@H]1C/C=C\CCCC(=O)O
inactive: Potency (PAD) | Potency (PC15) | Potency (PC26) | Potency (PC49) | Potency (SC27B) | Potency (TAB109) | Potency (TAB113) | Potency (TAB165) | max response (KB-3-1) 7.78%

O=C(NCCNCC(O)COc1ccc(O)cc1)N1CCOCC1 (centres undefined)
inactive: Potency (PAD) | Potency (PC15) | Potency (PC26) | Potency (PC49) | Potency (SC27B) | Potency (TAB109) | Potency (TAB113) | Potency (TAB165) | max response (KB-3-1) 1.66%

CO/N=C(/C(=O)N[C@@H]1C(=O)N2C(C(=O)O)=C(COC(N)=O)CS[C@H]12)c1ccco1
inactive: Potency (PAD) | Potency (PC15) | Potency (PC26) | Potency (PC49) | Potency (SC27B) | Potency (TAB109) | Potency (TAB113) | Potency (TAB165) | max response (KB-3-1) -4.54% and -18.4%

F[Si-2](F)(F)(F)(F)F
inactive: Potency (PAD) | Potency (PC15) | Potency (PC26) | Potency (PC49) | Potency (SC27B) | Potency (TAB109) | Potency (TAB113) | Potency (TAB165) | max response (KB-3-1) 6.45%

Source: PubChem BioAssay (NCATS)
